Source: PubChem
Only some compounds are listed: those with a hit (about 2.2% of all), similar ones and a draw of the others.
Nrf2 activator = qHTS of Nrf2 Activators. AREc32 ARE-luciferase reporter (MCF7-derived line), luminescence, 24 h. Potency, µM (highest dose often 46.1 µM), hits mostly activators. hit rate 0.31% among 410,000; further: nearly all actives have a fitted effect of over 65% in size
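ARE activation measured as luciferase luminescence (Steady-Glo, 30 min RT) in AREc32_Fluc cells after 24 hr compound exposure at 37 deg C, 5% CO2; cells seeded overnight at 1000/well in OPTI-MEM, 5% FBS.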
Nrf2 block = Nrf2 qHTS screen for inhibitors; hit rate 2.1% among 360,000; AID 504444, 2011; A549 ARE-Fluc reporter, luciferase luminescence, 18-24 h; Potency, µM (doses to about 46 µM), hits mostly inhibitors; further: nearly all actives have a fitted effect of over 60% in size
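Nrf2 function is reported as luminescence of an ARE-controlled luciferase in A549 cells. Compounds were tested at several concentrations, and a CellTiter-Fluor read on the same wells flagged cytotoxicity.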
B2AR arrestin = qHTS assay of beta-arrestin-biased ligands of beta2-adrenergic receptor | Beta-2 adrenergic receptor (Homo sapiens), P07550 | hit rate 0.02% among 330,000 | Potency, µM (series often up to 46.1 µM), hits mostly activators | beta-arrestin recruitment to beta2AR, cell-based reporter; further: nearly all actives have a fitted effect of over 65% in size
Target sequence (P07550 whole entry, looked up): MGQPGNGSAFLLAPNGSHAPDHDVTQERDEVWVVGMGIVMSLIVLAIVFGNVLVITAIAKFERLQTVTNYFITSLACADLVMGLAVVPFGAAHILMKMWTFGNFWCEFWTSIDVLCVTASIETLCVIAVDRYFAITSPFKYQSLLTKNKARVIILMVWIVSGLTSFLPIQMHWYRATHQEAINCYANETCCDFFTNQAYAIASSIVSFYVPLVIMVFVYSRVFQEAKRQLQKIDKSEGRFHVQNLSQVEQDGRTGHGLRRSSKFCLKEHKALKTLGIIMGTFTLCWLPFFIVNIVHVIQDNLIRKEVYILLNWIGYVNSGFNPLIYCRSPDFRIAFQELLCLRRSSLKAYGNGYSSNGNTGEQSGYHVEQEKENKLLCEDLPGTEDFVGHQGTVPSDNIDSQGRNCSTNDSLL
A549 tox = Nrf2 qHTS screen for inhibitors: counterscreen for cytotoxicity. Potency, µM (highest dose often 46 µM), most hits filed as inhibitors. hit rate 0.16% among 390,000. A549 ARE-Fluc cells, CellTiter-Fluor viability, 18-24 h
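A549 ARE-Fluc cells in 5% FBS OPTI-MEM, 5000 cells/well, rested 2 h then exposed to compounds in concentration-response for 18-24 h at 37 °C. Viability by CellTiter-Fluor fluorescence (Ex 405/Em 525) after 30 min; luciferase luminescence (BugLite, 15 min, RT) read afterwards.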
miR-21 reporter = qHTS Assay for Modulators of miRNAs and/orActivators of miR-21. HeLa miR-21 FLuc reporter, luciferase, 48 h. Potency, µM (highest dose often 38.3 µM), usual class: activators. 340,000 tested, under 10 active. AID 2288, 2010;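 further: miR-21 action dims this reporter so a rising signal means less miR-21 action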
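Luminescence from a firefly luciferase reporter carrying a miR-21 binding site downstream, stably expressed under a CMV promoter in HeLa cells that make miR-21 endogenously, reports miRNA modulation after 48 h compound exposure up to approximately 40uM final.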
Each line names hits and unclear results; the compound was inactive in the other large screens; ! = not active in a repeat. The call rests on the fitted dose curve; in most records, active means well fitted curve in the direction sought with a large enough effect; inconclusive means small, poorly fitted or top-dose-only effect, or another doubt; inactive means no such curve, though single readings can be large; an effect the other way counts as inactive or inconclusive.

O=[N+]([O-])c1cc(S(=O)(=O)Nc2ccccc2)ccc1NCc1ccccc1	none
CCc1ccc2oc(-c3cc(N)ccc3O)nc2c1	Nrf2 activator 4.47µM, Nrf2 block inconclusive
Nc1nsc2ccccc12	Nrf2 activator 11µM, Nrf2 block inconclusive
Cc1cccc(CS(=O)(=O)c2ncc(Cl)c(C(=O)Nc3c(C)cccc3C)n2)c1	Nrf2 block 15µM, A549 tox inconclusive, miR-21 reporter inconclusive
CC(CC(=O)Nc1cccc(S(=O)(=O)N2CCCCC2)c1)c1ccccc1 (centres undefined)	Nrf2 block 13µM, A549 tox inconclusive (no result: miR-21 reporter)
CCCC1OC2C[C@@H]3[C@H]4CCC5=CC(=O)C=C[C@]5(C)[C@H]4C(O)C[C@]3(C)[C@]2(C(=O)CO)O1 (some centres undefined)	Nrf2 block inconclusive (no result: Nrf2 activator, B2AR arrestin, miR-21 reporter)
COc1ccc2c(Sc3ccc(C)cc3)c(C(=O)NCC(C)c3ccccc3)[nH]c2c1 (centres undefined)	Nrf2 block inconclusive (no result: B2AR arrestin)
O=C1C=C(C#Cc2ccccc2)C[C@@H](c2ccc(F)cc2)C1	Nrf2 activator 8.9µM (no result: Nrf2 block, B2AR arrestin, A549 tox, miR-21 reporter)
COc1ccc(/C=C/C(=O)C(C(N)=O)=C2SCCS2)cc1	Nrf2 activator inconclusive
Cc1ccc(C(=O)CSc2nsc(C)c2C#N)cc1	Nrf2 block inconclusive
O=C(Cn1c(=O)n(-c2ccccc2)c(=O)c2c3c(sc21)CCCC3)Nc1ccc(F)cc1F	none (no result: B2AR arrestin)
CC[N+](CC)(CC#Cc1ccccc1)CC#Cc1ccccc1	Nrf2 block 15µM, miR-21 reporter inconclusive
COc1ccc(CC(=O)Nc2ccc3nc(Nc4cccc(Cl)c4)cc(C)c3c2)cc1OC	Nrf2 block 16.4µM, miR-21 reporter inconclusive (no result: B2AR arrestin)
CCn1cc(-c2cc(C(=O)O)c3ccccc3n2)cn1	Nrf2 block 18.4µM
O=C(Nc1cccc(S(=O)(=O)N2CCOCC2)c1)c1ccc2c(=O)n3c(nc2c1)CCCCC3	Nrf2 block 21µM, A549 tox inconclusive
CCOC(=O)c1[nH]c(C)c(CCC(=O)NCc2ccc(C)cc2)c1C	none (no result: Nrf2 block, B2AR arrestin)
Cc1nc2c(nc1C)C(=O)c1ccccc1C2=O	Nrf2 block 16µM, A549 tox inconclusive (no result: B2AR arrestin, miR-21 reporter)
O=S(=O)(c1ccccc1F)N1CCN(CCc2ccccc2)CC1	Nrf2 block 18µM
COc1ccc2c(Sc3ccc(Cl)cc3)c(C(=O)N3CCCCC3)[nH]c2c1	Nrf2 block 20.6µM (no result: B2AR arrestin)
CCCc1ccc(S(=O)(=O)N2CCN(C(C)C(=O)NCc3ccc(OC)cc3)CC2)cc1 (centres undefined)	Nrf2 block 16.4µM, A549 tox inconclusive (no result: miR-21 reporter)
COC(=O)[C@@H](NC(=O)N1CCN(c2cccc(C(F)(F)F)c2)CC1)C(C)C	Nrf2 block inconclusive
CCOc1ccc(NC(=O)C[n+]2ccc(N(C)C)cc2)cc1	Nrf2 block inconclusive
CC(C(=O)NCc1ccc(F)cc1)n1ccc2cc(S(=O)(=O)N3CCCC3)ccc21 (centres undefined)	Nrf2 block 20.6µM
Cc1cc(C)cc(NC(=O)C2CCN(S(=O)(=O)c3cccc(-c4noc(C)n4)c3)CC2)c1	miR-21 reporter inconclusive (no result: Nrf2 block, B2AR arrestin)
COc1ccc(-n2c(=O)[nH]c3cc(C(=O)NCCc4ccccc4)ccc3c2=O)cc1OC	Nrf2 block 13µM!
COc1ccccc1NC(=O)c1ccc2ccccc2c1	Nrf2 block inconclusive (no result: Nrf2 activator, B2AR arrestin, miR-21 reporter)
O=S(=O)(c1ccccc1)c1nc(NCc2ccccc2)sc1Cl	Nrf2 block inconclusive
CC1(C)CC(=O)c2cc(-c3nc(-c4ccc(Br)cc4)cs3)c(=O)n(-c3ccccc3)c2C1	none (no result: B2AR arrestin)
Cc1cc(/C=N/n2cnnc2)c(C)n1-c1ccccc1	none (no result: Nrf2 block)
Cc1ccsc1C1C=C(c2cccc(Br)c2)Nc2ncnn21 (centres undefined)	Nrf2 activator 7.94µM
CNCCN(C)c1nc(-c2cccs2)nc2ccccc12	none (no result: Nrf2 activator, B2AR arrestin, miR-21 reporter)
CCN(CC)S(=O)(=O)c1ccc(C(=O)N2CC(=O)Nc3ccc(F)cc3C2c2ccccc2)cc1 (centres undefined)	none (no result: B2AR arrestin)
Cc1ccn2c(Nc3ccccc3C)c(-c3ccccn3)nc2c1	Nrf2 block inconclusive, B2AR arrestin inconclusive, A549 tox inconclusive
CCc1ccc(-c2cc(C(=O)Nn3cnnc3)c3ccccc3n2)cc1	Nrf2 block 9.2µM, miR-21 reporter inconclusive
O=C(NCc1cccc(F)c1)c1cccc(OC2CCN(C(=O)C3CC3)CC2)c1	Nrf2 block 23µM
CCN(CC)S(=O)(=O)c1ccc(C)c(NC(=S)Nc2cccc(S(=O)(=O)N3CCCCCC3)c2)c1	Nrf2 block 23.1µM, B2AR arrestin inconclusive
O=C(N/N=C/c1cc2c(cc1[N+](=O)[O-])OCO2)c1ccc2c(c1)OCO2	none
Cc1ccc(CNC(=O)CNC(=S)N(Cc2ccccc2)Cc2cccnc2)cc1	none
COc1ccc(-c2nnc3n2N=C(c2c(OC)cccc2OC)CS3)cc1	none (no result: Nrf2 activator, B2AR arrestin, miR-21 reporter)
CCn1c(CSCc2ccc(C)cc2)nnc1SCC(=O)N1CCN(c2ccccc2)CC1	Nrf2 block 20.6µM, A549 tox inconclusive
Cc1ccc(NC(=O)c2ccc3c(=O)n4c(nc3c2)CCCCC4)cc1F	Nrf2 block 18µM, A549 tox inconclusive
COc1cc(CNCc2ccc(OC)c(OC)c2OC)cc(OC)c1	Nrf2 block 9.2µM
O=C(Nc1nc(-c2cccs2)c(C(=O)C(F)(F)F)s1)c1ccco1	Nrf2 block inconclusive
CC(C)Oc1ccc(CNC(=O)c2ccc(CS(=O)Cc3ccccc3Cl)o2)cc1 (centres undefined)	Nrf2 block inconclusive (no result: B2AR arrestin)
Cc1ccc(O)c(NC(=O)c2noc3c2CCCCC3)c1	Nrf2 activator inconclusive
CCCCN(CCCC)S(=O)(=O)c1ccc(NS(=O)(=O)c2ccc(NC(C)=O)cc2)cc1	Nrf2 block 16µM
COC(=O)c1ccc(Cl)cc1N(Cc1c(F)cccc1Cl)S(C)(=O)=O	Nrf2 block 18µM, A549 tox inconclusive
COc1cccc(/C=C2\SC(=S)N(C(C)C(=O)NC3C=CS(=O)(=O)C3)C2=O)c1 (centres undefined)	Nrf2 activator 17.8µM
CCOc1ccc(NC(=O)CN2C(=O)COc3ccc(S(=O)(=O)Nc4ccccc4)cc32)cc1	none (no result: B2AR arrestin)
CS(=O)(=O)n1nc(OC(=O)c2cccc3ccccc23)cc1N	Nrf2 activator 14µM
CC(=O)Nc1cc[n+](CC(=O)c2ccc(Cl)cc2)cc1	Nrf2 block 23.1µM
CC(C)Cc1cc(C(=O)N2N=C(C(F)F)CC2(O)C(F)F)c2ccccc2n1 (centres undefined)	Nrf2 block inconclusive
Cc1cc(-n2c(C)cc(C(=O)CSc3nc(N)cc(=O)[nH]3)c2C)no1	Nrf2 block inconclusive
